In ChEMBL document CHEMBL4513216, “Probing the Open Global Health Chemical Diversity Library for Multistage-Active Starting Points for Next-Generation Antimalarials” (ACS Infect Dis, 2020) one finds INHIBITION data, which are given here for 63 molecules.

SMILES strings stand for the structures. Among all 65,000 compounds or so, about 2,100 (3.2%) showed an effect of 50% or more. The median lay at about -52%. This excerpt belongs to a sample that is enriched for strong results.

For the assay, the system named is Plasmodium falciparum. As to the kind of experiment: Screen against P. falciparum Asexual Blood Stage (ABS), at 5uM. It is filed as functional, Dd2. As to conditions: tested at 5 uM.
On to `Cc1cc(C)c(CNc2cnc3ccccc3n2)c(=O)[nH]1`, for which the INHIBITION is listed as 12.9%.

For the molecule `COc1ccc(NC(=O)CCN2CC=C(c3cnn(C)c3)CC2)cc1Cl`, the INHIBITION worked out at 67.2%.

In the case of `O=C(CCc1ccccc1)N1C[C@H]2CCN[C@H]2C1`, the INHIBITION is -6.16%.

For `CCc1nc(CN2CCN(C(=O)Cc3c(C)noc3C)CC2)cs1`, the INHIBITION is listed as -46.1%.

As to `O=C([C@H]1C[C@H]2OCC[C@H]2N(Cc2cccnc2)C1)N1CCCCO1`, the INHIBITION is reported as -141%.

As to `CCCOc1ccccc1CN[C@@H]1CCC[C@H]1Cc1cc(C)no1`, the INHIBITION is given as 84.9%.

Regarding `Cc1ccc(-n2cnnn2)cc1NCC(=O)Nc1ccccc1Cl`, the INHIBITION is recorded as 79.3%.

As to `O=C(NCC1CC1)[C@@H]1C[C@@H]2OCCN[C@@H]2C1`, the INHIBITION is -55.3%.

With `Cc1noc(C)c1CN1C[C@H](OCC2CC2)[C@H]2OCCC[C@H]21`, the INHIBITION is on record as -58%.

On to `O=C(CN1CCN(C(=O)Cc2ccc3c(c2)OCCO3)CC1)NC1CC1`, for which the INHIBITION is -148%.

Take `Cc1ccc(CN2CCC3(CC2)C(=O)N(C)c2ccccc23)s1`: the INHIBITION is reported as 3.77%.

For the molecule `Cc1noc(C)c1CN1CC[C@H]2C[C@H](c3ccncn3)O[C@@H]2C1`, the INHIBITION is on record as -66.9%.

Regarding `CC(=O)N1CCC2(CCN(CC(C)C)C2)C1` (stereo not drawn), the INHIBITION is on record as -17.7%.

For the molecule `Cc1cc(-c2ccc(C(C)N3CCCCC3)cc2)cnc1N` (stereo not drawn), the INHIBITION was 91%.

As for `CN(Cc1cccc(O)c1)CC1CCCN(CCc2ccc(Cl)cc2)C1` (stereo not drawn), the INHIBITION is reported as 83.5%.

`Cc1csc(CN2CC[C@H]3C[C@H](C)O[C@@H]3C2)n1`: the INHIBITION is on record as -59.9%.

Regarding `O=C(Nc1cccnc1)[C@H]1CN(Cc2cccs2)C[C@H]2OCC[C@@H]12`, the INHIBITION stood at 2.31%.

In the case of `CC(C)CNC(=O)N1C[C@H]2CCN[C@H]2C1`, the INHIBITION is recorded as 14%.

For the molecule `O=C(NC[C@H]1C[C@@H]2CCN1C[C@@H]2CN1CCOCC1)Nc1ccccc1`, the INHIBITION came out at -40.4%.

For the molecule `CC(C)[C@@H]1CN(C(=O)C2(c3ccccc3)CCN(C)CC2)C[C@H]1N(C)C`, the INHIBITION came to 83.7%.

Regarding `Cc1ccc(F)cc1CC(=O)N(CCN1CCOCC1)Cc1ccco1`, the INHIBITION is on record as -12.9%.

In the case of `CN1[C@@H]2CC[C@H]1CN(c1cc(Sc3cccs3)nc(N)n1)CC2`, the INHIBITION was 19.3%.

Take `O=C(Nc1ccc(Cl)cn1)C1CCCN(CCc2ccncc2)C1` (stereo not drawn): the INHIBITION came out at 71.9%.

As for `COCCNC(=O)C[C@@H]1COC[C@H]2CN(Cc3cccnc3)C[C@@H]12`, the INHIBITION is recorded as -103%.

As to `CN(C)[C@@H]1CCN(c2ncc(F)cn2)[C@H]1Cc1ccccc1`, the INHIBITION is 89%.

On to `OC(COCc1ccc(Cl)cc1)CN1CCC(c2ccn[nH]2)CC1` (stereo not drawn), for which the INHIBITION was found to be 70.9%.

`CN1CC[C@H]2OCC[C@@]2(C(=O)NCCc2ccccn2)C1`: the INHIBITION was 12.7%.

With `Cn1cc(C(=O)NCc2cncc3c2CCNC3)cn1`, the INHIBITION is listed as -118%.

For the molecule `COCCN1CCN(Cc2ccncc2)[C@H]2CS(=O)(=O)C[C@H]21`, the INHIBITION is given as -111%.

On to `CN1CCN(S(=O)(=O)C2CC2)Cc2cccnc21`, for which the INHIBITION is -77.8%.

Turning to `CCCC1CCCN(Cc2csc(-c3ncccn3)n2)CC1` (stereo not drawn), the INHIBITION is listed as 74.9%.

Turning to `CCN(CCN(C)C)c1nc(CCN)nc2sc(C)c(C)c12`, the INHIBITION stood at 89.8%.

Consider `O=C1CN(C(=O)c2ccc(F)cc2)CC(O)CN1Cc1cccs1` (stereo not drawn), for which the INHIBITION was found to be 88.8%.

Turning to `Cc1cccc(C)c1Nc1noc2c1CN(C(=O)c1ccn(C)n1)CC2`, the INHIBITION is reported as 86.6%.

Regarding `CCc1cccc(NC(=O)CCN2CC=C(c3cnn(C)c3)CC2)c1`, the INHIBITION worked out at -33.3%.

Turning to `Cc1ccc2c(CC(=O)N3C[C@@H](O)[C@H](N(C)C)C3)coc2c1`, the INHIBITION is on record as 9.22%.

`CC(C)C1CN(c2cccc(C#N)n2)CCCN1CC1CC1` (stereo not drawn): the INHIBITION came to 84.3%.

For the molecule `CC(C)c1nn(C)c(Cl)c1CNCC(O)c1cccc(F)c1` (stereo not drawn), the INHIBITION was 82.4%.

As for `Cc1cnc(Nc2cccc(C3CCCN3Cc3cn(C)nc3C)n2)s1` (stereo not drawn), the INHIBITION stood at 89.8%.

`CCn1cc(C2=CCN(CCCOc3ccccc3)CC2)cn1`: the INHIBITION amounted to 82%.

Take `CC(Cc1cccc(Cl)c1)NC(=O)NCc1ncnn1C` (stereo not drawn): the INHIBITION is reported as -104%.

On to `Cc1nc(O)cc(CN2CC=C(c3cnn(C(C)(C)C)c3)CC2)n1`, for which the INHIBITION is -58.8%.

On to `CC(C)C(=O)N1C[C@H]2CCCN[C@H]2C1`, for which the INHIBITION was 28.1%.

For the molecule `COc1ccc(CCC(=O)NCCN2CCC(c3cccs3)CC2)cc1`, the INHIBITION came out at 75.8%.

`COc1ccc(Cl)cc1CC(=O)N1CCN(CCO)CC1`: the INHIBITION is given as -118%.

For `Cc1ccccc1C1(C(=O)NCCN2CCC(C)CC2)CCOCC1`, the INHIBITION is given as 85.3%.

With `Cc1ccc(CN2CC[C@@H]3[C@H]2CCC(=O)N3Cc2ccncc2)s1`, the INHIBITION came out at -6.15%.

Turning to `Cc1cccc(CN2C[C@@H]3OCCN(c4cnccn4)[C@@H]3C2)n1`, the INHIBITION is given as 4.89%.

Regarding `O=C1[C@H]2CN(Cc3ccoc3)C[C@H]2CN1Cc1cccnc1`, the INHIBITION is recorded as -10%.

On to `CCCS(=O)(=O)CC(=O)N1CCCC1c1noc(C2CC2)n1` (stereo not drawn), for which the INHIBITION was -40.7%.

On to `CC(C)NC1CC2(CCNCC2)c2cc(F)ccc21` (stereo not drawn), for which the INHIBITION is 11.4%.

With `CC(C)CN1C[C@@H]2C[C@H](C(=O)Nc3cccnc3)[C@H](C1)O2`, the INHIBITION amounted to -48.5%.

Regarding `COCCN1CCC12CCN(c1ncccn1)C2` (stereo not drawn), the INHIBITION was -86.1%.

As for `c1coc(-c2nc(CNC3CCC4(CCNCC4)CC3)no2)c1`, the INHIBITION was 73.4%.

`CN1CCN(C(=O)c2cn(Cc3ccccc3)c3ncccc23)CC1`: the INHIBITION is -70.4%.

For the molecule `CN1CCN(c2ccccc2CNC(=O)Cc2cccc(F)c2)CC1`, the INHIBITION is on record as 77.4%.

Take `CC(Cn1cccn1)NCC(=O)NCCc1cccs1` (stereo not drawn): the INHIBITION is reported as -8.14%.

For `Cc1nc(CN2C[C@@H]3CN(C(=O)Cc4ccccn4)C[C@@H]3C2)cs1`, the INHIBITION is -41.5%.

As for `CN(C)Cc1cc(C2CCCCN2S(=O)(=O)c2cccc(Cl)c2)nn1C` (stereo not drawn), the INHIBITION is 78.8%.

On to `NC1CCN(C2CCN(c3ccc(-c4ccco4)cc3)CC2)CC1`, for which the INHIBITION is on record as 80.3%.

As for `Cc1cc(C)c(N(CC(O)CNCc2ccccc2)S(C)(=O)=O)c(C)c1` (stereo not drawn), the INHIBITION is on record as 70.4%.

Turning to `N#CC1(C(=O)NCC2CCC3(CCNCC3)O2)CC1` (stereo not drawn), the INHIBITION is given as 22.6%.

Regarding `COCCN1CCC(c2cncc(-c3cccc(Cl)c3)n2)CC1`, the INHIBITION is reported as 71.1%.
